Values joined by “and” are separate entries in the source; they are usually repeats but may differ in a detail not shown here. Identical values can stand only once. Inconclusive results are not listed. Some compounds were tested as several samples or in several runs, with calls that do not always agree. Active and inactive are the calls of the source. Rule for the calls, unless noted: active = hit-call score of the fitted dose curve at least 0.9, where 1 is the maximum; inactive = score below 0.9.
Assays:
[1] = read-out: Interleukin 17F (IL17F), IL17F (gene 112744); assay: BSK_BT_xIL17F: BioMAP Diversity Plus: BT Assay for Interleukin 17F (IL17F) Biomarker Activity (AID 2284243); conditions: primary human B cells with PBMC
Outline: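 Luminex readout of IL-17F secretion, 24 h; cells: human B cells with PBMC; positive-direction analysis, DMSO control.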

[2] = read-out: Actin alpha 1 (ACTA1), ACTA1 (gene 58); assay: BSK_MyoF_ACTA1: BioMAP Diversity Plus: MyoF Assay for Actin alpha 1 (ACTA1) Biomarker Activity (AID 2284244); conditions: primary human lung fibroblasts
Outline: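 ELISA read-out of a-SMA in primary human lung fibroblast cultures, 24 h post-dosing. Activity scored in the positive direction versus DMSO baseline.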

[3] = read-out: Interleukin 2 (IL2), IL2 (gene 3558); assay: BSK_BT_xIL2: BioMAP Diversity Plus: BT Assay for Interleukin 2 (IL2) Biomarker Activity (AID 2284245); conditions: primary human B cells with PBMC
Outline: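 Readout: supernatant IL-2 via Luminex xMAP after 24 h chemical dosing of a B cell/PBMC primary human co-culture. DMSO serves as negative control and baseline; increases in signal were fitted.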

[4] = read-out: Basic fibroblast growth factor (bFGF), FGF2 (gene 2247); assay: BSK_MyoF_bFGF: BioMAP Diversity Plus: MyoF Assay for Basic fibroblast growth factor (bFGF) Biomarker Activity (AID 2284246); conditions: primary human lung fibroblasts
Outline: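 Primary human lung fibroblast culture, 24 h compound exposure; ELISA read-out of bFGF. Positive-direction fit vs DMSO baseline. Cytotoxicity: SRB stain (0.1% SRB, 10% TCA fixation, 560 nm) in parallel wells.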

[5] = read-out: Collagen IV, COL4A1 (gene 1282); assay: BSK_MyoF_CollagenIV: BioMAP Diversity Plus: MyoF Assay for Collagen IV Biomarker Activity (AID 2284247); conditions: primary human lung fibroblasts
Outline: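 ELISA read-out of Collagen IV in lung fibroblast cultures, 24 h post-dosing; gain of signal relative to DMSO vehicle baseline defines activity.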

[6] = read-out: Plasminogen activator inhibitor-1 (PAI1), SERPINE1 (gene 5054); assay: BSK_MyoF_PAI1: BioMAP Diversity Plus: MyoF Assay for Plasminogen activator inhibitor-1 (PAI1) Biomarker Activity (AID 2284256); conditions: primary human lung fibroblasts
Outline: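 In this multiplexed primary-cell system, fibroblasts from human lung received compound for 24 h before ELISA detection of PAI-1; overt toxicity was checked by SRB (0.1%, TCA-fixed, 560 nm) in parallel wells.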

[7] = read-out: Monokine induced gamma interferon (MIG), CXCL9 (gene 4283); assay: BSK_KF3CT_MIG: BioMAP Diversity Plus: KF3CT Assay for Monokine induced gamma interferon (MIG) Biomarker Activity (AID 2284248); conditions: primary human keratinocytes with fibroblasts
Outline: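 MIG in dosed human skin co-cultures was measured by ELISA at 24 h, relative to DMSO.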

[8] = read-out: Vascular cell adhesion molecule 1 (VCAM1), VCAM1 (gene 7412); assay: BSK_BF4T_VCAM1: BioMAP Diversity Plus: BF4T Assay for Vascular cell adhesion molecule 1 (VCAM1) Biomarker Activity (AID 2284249); conditions: primary human bronchial epithelial cells with fibroblasts
Outline: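 Cell-surface VCAM-1 quantified by ELISA after 24 h chemical exposure of human bronchial epithelial/dermal fibroblast co-cultures, with SRB staining in parallel wells for cytotoxicity; DMSO baseline, positive-direction fitting.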

[9] = read-out: Collagen I, COL1A1 (gene 1277); assay: BSK_hDFCGF_CollagenI: BioMAP Diversity Plus: hDFCGF Assay for Collagen I Biomarker Activity (AID 2284250); conditions: primary human foreskin fibroblasts
Outline: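 ELISA read-out of Collagen I in human dermal foreskin fibroblast cultures, 24 h after dosing. Gain of signal versus DMSO vehicle defines activity.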

[10] = read-out: Interferon-inducible T-cell alpha chemoattractant (ITAC), CXCL11 (gene 6373); assay: BSK_hDFCGF_ITAC: BioMAP Diversity Plus: hDFCGF Assay for Interferon-inducible T-cell alpha chemoattractant (ITAC) Biomarker Activity (AID 2284251); conditions: primary human foreskin fibroblasts
Outline: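 Measured by ELISA, the chemokine level serves as the endpoint in human skin fibroblast primary cultures 24 h after compound addition. Increases relative to DMSO-treated wells define activity.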

[11] = read-out: Plasminogen activator inhibitor-1 (PAI1), SERPINE1 (gene 5054); assay: BSK_KF3CT_PAI1: BioMAP Diversity Plus: KF3CT Assay for Plasminogen activator inhibitor-1 (PAI1) Biomarker Activity (AID 2284252); conditions: primary human keratinocytes with fibroblasts
Outline: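 Keratinocyte + dermal fibroblast co-culture (human primary); 24 h post-dose; PAI-1 by ELISA; gain-of-signal fit vs DMSO control.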

[12] = read-out: Monocyte Chemoattractant Protein-1 (MCP1), CCL2 (gene 6347); assay: BSK_IMphg_MCP1: BioMAP Diversity Plus: IMphg Assay for Monocyte Chemoattractant Protein-1 (MCP1) Biomarker Activity (AID 2284253); conditions: primary human endothelial cells with macrophages
Outline: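 ELISA readout of MCP-1 at 24 hours in IMphg co-cultures of venular endothelial cells and macrophages, normalised to DMSO; parallel cultures stained with sulforhodamine B for overt cytotoxicity.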

[13] = read-out: Interleukin-8 (IL8), CXCL8 (gene 3576); assay: BSK_KF3CT_IL8: BioMAP Diversity Plus: KF3CT Assay for Interleukin-8 (IL8) Biomarker Activity (AID 2284254); conditions: primary human keratinocytes with fibroblasts
Outline: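 Using parallel SRB-stained cultures to flag overt toxicity, the study quantified IL-8 by ELISA in human keratinocyte–foreskin fibroblast co-cultures 24 h after dosing, with DMSO as negative control and baseline.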

[14] = read-out: Macrophage Inflammatory Protein-1 Alpha (MIP1a), CCL3 (gene 6348); assay: BSK_IMphg_MIP1a: BioMAP Diversity Plus: IMphg Assay for Macrophage Inflammatory Protein-1 Alpha (MIP1a) Biomarker Activity (AID 2284255); conditions: primary human endothelial cells with macrophages
Outline: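 MIP-1a protein levels were quantified by ELISA after 24 h treatment of human endothelial cell–macrophage co-cultures, compared with DMSO. Parallel cultures were fixed with TCA and stained with 0.1% SRB to gauge overt cytotoxicity.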

CD69, CD69 (gene 969) = assay: BSK_IMphg_CD69: BioMAP Diversity Plus: IMphg Assay for CD69 Biomarker Activity (AID 2284257); conditions: primary human endothelial cells with macrophages
Outline: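 Readout is ELISA for CD69 in primary human venular endothelial cell/macrophage co-culture, taken at 24 h post-dosing. SRB staining of parallel cultures gauged overt cytotoxicity; signal increase versus DMSO defined activity.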

[15] = read-out: Eotaxin 3, CCL26 (gene 10344); assay: BSK_BF4T_Eotaxin3: BioMAP Diversity Plus: BF4T Assay for Eotaxin 3 Biomarker Activity (AID 2284258); conditions: primary human bronchial epithelial cells with fibroblasts
Outline: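 ELISA measurement of Eotaxin-3 after 24 h chemical exposure in a bronchial epithelial/dermal fibroblast co-culture, with DMSO as baseline. Parallel SRB staining (0.1% SRB after 10% TCA fixation, 560 nm) flagged overt cytotoxicity.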

[16] = read-out: Monocyte Chemoattractant Protein-1 (MCP1), CCL2 (gene 6347); assay: BSK_BF4T_MCP1: BioMAP Diversity Plus: BF4T Assay for Monocyte Chemoattractant Protein-1 (MCP1) Biomarker Activity (AID 2284259); conditions: primary human bronchial epithelial cells with fibroblasts
Outline: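 MCP-1 ELISA readout taken 24 h after dosing in the BF4T system (bronchial epithelial cells plus dermal fibroblasts). Parallel SRB total-protein staining flagged cytotoxicity; DMSO served as baseline, positive fitting direction.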

[17] = read-out: Intercellular Adhesion Molecule 1 (ICAM1), ICAM1 (gene 3383); assay: BSK_BF4T_ICAM1: BioMAP Diversity Plus: BF4T Assay for Intercellular Adhesion Molecule 1 (ICAM1) Biomarker Activity (AID 2284260); conditions: primary human bronchial epithelial cells with fibroblasts
Outline: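 ICAM-1 levels measured by ELISA after 24 h chemical treatment of bronchial epithelial cell/dermal fibroblast co-cultures, read against DMSO baseline. Overt cytotoxicity checked in parallel cultures by sulforhodamine B staining.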

[18] = CCTE_Mundy_HCI_hNP1_CellTiter: CCTE's Cell Titer-Glo 2 Assay in human neuroprogenitor cells for Viability, Mundy Lab (AID 2284241; active = hit-call score of the fitted dose curve at least 0.9, where 1 is the maximum;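 note: a hit is a drop in ATP luminescence versus DMSO meaning reduced viability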)
Outline: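 Viability read as luminescent ATP content (CellTiter-Glo, 30 min room temperature) twenty-four hours after dosing, relative to DMSO. Cells: WA09-derived hNP1 neuroprogenitors on poly-L-ornithine/laminin, plated 40 to 44 hours before chemical.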

[19] = CCTE_Mundy_HCI_Cortical_Synap_Neur_Matur_NeuronCount: CCTE's Synaptogenesis and Neurite Maturation Assay in rat cortical cells for Neuron Count, Mundy Lab (AID 2284242; active = hit-call score of the fitted dose curve at least 0.9, where 1 is the maximum;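 for AC50: neuron number from Hoechst nuclei and MAP2 staining by high-content imaging; hits reduce neuron count versus DMSO baseline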)
Outline: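 Rat cortical cultures; AraC DIV 5; chemical dosing + media change DIV 7 to DIV 12 (288.33 h readout). Fix, Hoechst, anti-MAP2/anti-synaptophysin immunostain; HCI neuron count vs DMSO baseline.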

Measured: AC50

ClC(Cl)=C(Cl)C(Cl)=C(Cl)Cl
inactive: [1] | [3] | [4] | [5] | [6]
active: [2] 3.97 µM

COP(=S)(OC)Oc1cc(Cl)c(Cl)cc1Cl
active: [2] 31.9 µM
inactive: [1] | [3] | [4] | [5] | [6]

Nc1ccc(-c2ccc(N)c(Cl)c2)cc1Cl
inactive: [2] | [4] | [5] | [6]
active: [1] 20 µM | [3] 32.4 µM

BrCCBr
inactive: [1] | [2] | [3] | [4] | [5] | [6]

O=C(O)C(F)(F)C(F)(F)C(F)(F)C(F)(F)C(F)(F)C(F)(F)C(F)(F)C(F)(F)C(F)(F)C(F)(F)F
inactive: [1] | [3] | [9] | [12] | [14] | CD69, CD69 (gene 969)
active: [2] 2.74 µM and 2.55 µM | [4] 5.14 µM and 6.09 µM | [5] 816 nM and 843 nM | [7] 6.52 µM and 5.48 µM | [8] 4.89 µM and 5.89 µM | [9] 3.39 µM | [10] 5.59 µM | [11] 2.66 µM and 4.56 µM | [13] 3.33 µM and 5.2 µM | [6] 5.52 µM and 6.52 µM | [15] 3.14 µM and 3.33 µM | [16] 5.55 µM and 5.18 µM | [17] 5.15 µM and 4.51 µM

CCCCC(CC)CO[N+](=O)[O-] (stereo unspecified)
inactive: [1] | [2] | [3] | [4] | [5] | [6]

O=[N+]([O-])c1ccc2c3c(cccc13)CC2
inactive: [1] | [2] | [3] | [4] | [5] | [6]

COP(=O)(OC)O/C(=C\Cl)c1cc(Cl)c(Cl)cc1Cl
active: [18] 23.3 µM and 89 µM | [19] 51.5 µM
inactive: [19]

CCOP(=S)(OCC)Oc1nc(Cl)c(Cl)cc1Cl
active: [18] 35.5 µM | [19] 82.7 µM and 26.6 µM

COC(=O)c1sccc1S(=O)(=O)NC(=O)Nc1nc(C)nc(OC)n1
inactive: [1] | [2] | [3] | [4] | [5] | [6]

CC(C)CCCCCCOC(=O)c1ccccc1C(=O)OCCCCCCC(C)C
inactive: [1] | [2] | [3] | [4] | [5] | [6]

C=C(C)C(=O)[O][Sn]([CH2]CCC)([CH2]CCC)[CH2]CCC
active: [18] 0.335 µM | [19] 0.0547 µM

CC1(C)Cc2cccc(O)c2O1
inactive: [1] | [2] | [3] | [4] | [5] | [6]

Nc1ncc([N+](=O)[O-])s1
inactive: [1] | [2] | [3] | [4] | [5] | [6]

OCc1ccco1
inactive: [2] | [3] | [4] | [5] | [6]
active: [1] 9.51 µM

C(=NC1CCCCC1)=NC1CCCCC1
active: [1] 13.4 µM | [2] 7.21 µM | [3] 10.7 µM | [4] 11.9 µM | [5] 12.4 µM | [6] 7.53 µM

O=C1C2(Cl)C3(Cl)C4(Cl)C(Cl)(Cl)C5(Cl)C3(Cl)C1(Cl)C5(Cl)C24Cl (stereo unspecified)
active: [18] 23.5 µM
inactive: [19]

COP(=S)(OC)Oc1ccc(Sc2ccc(OP(=S)(OC)OC)cc2)cc1
active: [2] 27.4 µM
inactive: [1] | [3] | [4] | [5] | [6]

O=C(O)CCC(F)(C(F)(F)F)C(F)(F)F
inactive: [1] | [2] | [3] | [4] | [5] | [7] | [8] | [9] | [10] | [11] | [12] | [13] | [14] | [6] | CD69, CD69 (gene 969) | [15] | [16] | [17]
active: [10] 5.95 µM

CC(=O)C(Cl)C(=O)N(C)C (stereo unspecified)
active: [1] 28.8 µM | [3] 34.4 µM
inactive: [2] | [4] | [5] | [6]
